Experimental data reported in PubChem BioAssay (EPA / NIEHS).
Several values for one entry are separate records, joined by “and”; a condition that tells them apart may be missing. Equal values may be shown once. Results filed as inconclusive are left out. Activity calls are given as the source filed them. How the source made its calls, unless noted: active means hit-call score of the fitted dose curve at least 0.9, where 1 is the maximum; inactive means score below 0.9.

Experiments:
[1] = biological target: Nuclear respiratory factor 1 (Homo sapiens) (UniProt Q16656); experiment: ATG_NRF1_CIS: Attagene CIS-FACTORIAL HepG2 Assay for human Nuclear Respiratory Factor 1 (NRF1) Orphan Gene (AID 2282987); conditions: HepG2 NRF1 cis-element reporter, Attagene multiplex; actives raise or lower the signal
Method in brief: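 Transcriptional reporter readout, one component of a 52-endpoint multiplexed HepG2 panel. Exposure 24 h; mRNA detected via RT-PCR and fluorescent capillary electrophoresis; fitting in both directions against DMSO.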

[2] = ATG_NFI_CIS: Attagene CIS-FACTORIAL HepG2 Assay for human Nuclear Factor I (NFI) (AID 2282989); conditions: HepG2 cis-regulatory reporter, NFI response element transcription; actives raise or lower the signal
Method in brief: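 Endogenous TF activity in HepG2 cells transiently transfected with cis-element-driven multiplexed reporter units, read 24 h after dosing. Reporter mRNA quantified by RT-PCR, 6-FAM labelling, HpaI digestion and capillary electrophoresis; bidirectional fit versus DMSO.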

[3] = biological target: Myc proto-oncogene protein (Homo sapiens) (UniProt P01106); experiment: ATG_Myc_CIS: Attagene CIS-FACTORIAL HepG2 Assay for human Myelocytomatosis (Myc) Proto-Oncogene Transcription Factor (AID 2282990); conditions: HepG2, Attagene cis-reporter transcription factor activity; actives raise or lower the signal
Method in brief: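 Cells of the HepG2 human liver line bear multiple cis-driven reporter transcription units. Reporter mRNA after 24 h exposure is reverse-transcribed, amplified, labelled and resolved by capillary electrophoresis, with gain- or loss-of-signal fitting relative to DMSO.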

[4] = ATG_NF_kB_CIS: Attagene CIS-FACTORIAL HepG2 Assay for human Nuclear Factor Kappa B (NF-kB) (AID 2282991); conditions: HepG2 Attagene cis-factorial NF-kB reporter mRNA; actives raise or lower the signal
Method in brief: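 HepG2, transient multi-reporter transfection, cis promoter elements (endogenous TFs). 24 h exposure. Total RNA → RT → PCR → 6-FAM label → HpaI → CE. Gain/loss vs DMSO.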

[5] = ATG_NRF2_ARE_CIS: Attagene CIS-FACTORIAL HepG2 Assay for human Nuclear Factor Erythroid 2 Related Factor 2 (NFR2) response to Antioxidant Response Elements (ARE) (AID 2282992); conditions: HepG2 Attagene ARE/NRF2 reporter, transcription factor activity; actives raise or lower the signal
Method in brief: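 Endogenous transcription factor activity read out as reporter transcript levels (RT-PCR plus capillary electrophoresis, fluorescence) in transiently transfected HepG2 cells. Measured at 24 h after dosing; gain or loss of signal fitted versus DMSO.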

[6] = ATG_Oct_MLP_CIS: Attagene CIS-FACTORIAL HepG2 Assay for human Octamer-Binding Transcription Factor (Oct) (AID 2282993); conditions: HepG2 Attagene cis-factorial Oct reporter, mRNA; actives raise or lower the signal
Method in brief: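 HepG2 cells transiently transfected with cis-element-driven reporter transcription units (endogenous TF activity); 24 h compound exposure. Reporter mRNA quantified by RT-PCR, 6-FAM labelling, HpaI digestion and capillary electrophoresis; bidirectional fit versus DMSO baseline.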

[7] = biological target: Cellular tumor antigen p53 (Homo sapiens) (UniProt P04637); experiment: ATG_p53_CIS: Attagene CIS-FACTORIAL HepG2 Assay for human p53 Transcription Factor (AID 2282994); conditions: HepG2 p53 cis-element reporter, Attagene mRNA; actives raise or lower the signal
Method in brief: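 Endogenous p53 activity read in transiently transfected HepG2 from a cis-element-driven reporter transcript after 24 h exposure. RNA reverse-transcribed, PCR-amplified, fluorescently labelled and sized by capillary electrophoresis; gain or loss fitted against DMSO baseline.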

[8] = biological target: human Peroxisome Proliferator-activated Receptor alpha (PPARa), PPARA (gene 5465) (UniProt Q07869); experiment: ATG_PPARa_TRANS: Attagene TRANS-FACTORIAL HepG2 Assay for human Peroxisome Proliferator-activated Receptor alpha (PPARa) (AID 2283001; active means hit-call score of the fitted dose curve at least 0.9, where 1 is the maximum)
Method in brief: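 Transfected HepG2 cells treated with test chemical for 24 h. RNA isolated, reverse-transcribed with oligo(dT), PCR-amplified, FAM-labelled and HpaI-digested. Fragments sized by capillary electrophoresis; gain-of-signal fit relative to DMSO.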

[9] = biological target: human Peroxisome Proliferator-activated Receptor delta (PPARd), PPARD (gene 5467) (UniProt Q03181); experiment: ATG_PPARd_TRANS: Attagene TRANS-FACTORIAL HepG2 Assay for human Peroxisome Proliferator-activated Receptor delta (PPARd) (AID 2283002; active means hit-call score of the fitted dose curve at least 0.9, where 1 is the maximum)
Method in brief: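 Cell-based TRANS reporter: HepG2, transient MRTU transfection, 24 h exposure. Readout = reporter mRNA (RT-PCR/CE, 6-FAM). Gain-of-signal fit vs DMSO control.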

[10] = biological target: human Retinoic Acid Receptor beta (RARb), RARB (gene 5915) (UniProt P10826); experiment: ATG_RARb_TRANS: Attagene TRANS-FACTORIAL HepG2 Assay for human Retinoic Acid Receptor beta (AID 2283004; active means hit-call score of the fitted dose curve at least 0.9, where 1 is the maximum)
Method in brief: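 Fluorescent capillary-electrophoresis detection of GAL4-UAS reporter mRNA defines the endpoint, with induction over DMSO-treated wells scored as activity. Transiently transfected human hepatoma HepG2 cells expressing exogenous NR–Gal4 proteins are exposed to test chemicals for 24 h.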

[11] = biological target: Retinoic acid receptor alpha (Homo sapiens) (UniProt P10276); experiment: ATG_RARa_TRANS: Attagene TRANS-FACTORIAL HepG2 Assay for human Retinoic Acid Receptor alpha (RARa) (AID 2283005; active means hit-call score of the fitted dose curve at least 0.9, where 1 is the maximum)
Method in brief: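 Reporter transcripts, measured by RT-PCR with fluorescent labeling and capillary electrophoresis after 24 h dosing, reflect activity of an exogenous human RARa–GAL4 fusion in transiently transfected HepG2. Fitted for increase relative to DMSO.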

[12] = biological target: Peroxisome proliferator-activated receptor gamma (Homo sapiens) (UniProt P37231); experiment: ATG_PPARg_TRANS: Attagene TRANS-FACTORIAL HepG2 Assay for human Peroxisome Proliferator-activated Receptor-gamma (PPARg) (AID 2283007; active means hit-call score of the fitted dose curve at least 0.9, where 1 is the maximum)
Method in brief: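 Multiplexed reporter transcription units in HepG2, 24 h dosing, reporter transcripts quantified by fluorescent RT-PCR and capillary electrophoresis. Increase over DMSO scored.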

[13] = BSK_3C_TissueFactor: BioMAP Diversity Plus: 3C Assay for Tissue Factor Biomarker Activity (AID 2282997); conditions: BioMAP 3C HUVEC, tissue factor biomarker readout; actives raise or lower the signal
Method in brief: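 In this endothelial system, HUVEC are treated for 24 h and Tissue Factor is assessed by ELISA, normalised to DMSO.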

[14] = BSK_3C_uPAR: BioMAP Diversity Plus: 3C Assay for Urokinase-type plasminogen activator receptor (uPAR) Biomarker Activity (AID 2282998); conditions: BioMAP 3C HUVEC, uPAR biomarker ELISA; actives raise or lower the signal
Method in brief: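 Primary human umbilical vein endothelial cells, 3C system; surface uPAR measured by ELISA 24 h after dosing. Cytotoxicity via SRB total protein in parallel cultures; bidirectional fit against DMSO.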

[15] = BSK_3C_VCAM1: BioMAP Diversity Plus: 3C Assay for Vascular cell adhesion molecule 1 (VCAM1) Biomarker Activity (AID 2282999); conditions: BioMAP 3C HUVEC, VCAM1 ELISA, cytokine-stimulated; actives raise or lower the signal
Method in brief: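 Activity fitted in both directions relative to DMSO, with ELISA measurement of the surface marker on primary HUVEC (3C) at 24 h post-treatment; parallel SRB staining (0.1% SRB, TCA-fixed, 560 nm) flagged overt cytotoxicity.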

[16] = BSK_4H_Eotaxin3: BioMAP Diversity Plus: 4H Assay for Eotaxin 3 Biomarker Activity (AID 2283000); conditions: primary human endothelial cells (HUVEC); actives raise or lower the signal
Method in brief: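 ELISA quantitation of CCL26 (Eotaxin-3) protein from chemically dosed human vascular endothelial cells at 24 h; increases and decreases both scored relative to DMSO-treated baseline.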

[17] = read-out: Intercellular Adhesion Molecule 1 (ICAM1), ICAM1 (gene 3383); experiment: BSK_3C_ICAM1: BioMAP Diversity Plus: 3C Assay for Intercellular Adhesion Molecule 1 (ICAM1) Biomarker Activity (AID 2283003); conditions: primary human endothelial cells (HUVEC); actives raise or lower the signal
Method in brief: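 Using DMSO as baseline, bidirectional curve fitting was applied to ICAM-1 ELISA signals from HUVEC in the 3C system, measured 24 h after compound addition.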

[18] = BSK_3C_Proliferation: Cell Proliferation Assessment in the BioMAP Diversity Plus: 3C Assay (AID 2283006); conditions: primary human endothelial cells (HUVEC);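 on AC50: potency may reflect either rise or fall in cell number versus DMSO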
Method in brief: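 Measured here: sulforhodamine B (0.1%) staining of TCA-fixed sub-confluent umbilical vein endothelial cultures 48 h post-dosing, absorbance 560 nm. DMSO served as negative control and baseline; both signal gain and loss were modelled.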

[19] = biological target: Nuclear receptor subfamily 1 group I member 2 (Homo sapiens) (UniProt O75469); experiment: ATG_PXR_TRANS: Attagene TRANS-FACTORIAL HepG2 Assay for human Pregnane X Receptor (PXR) (AID 2283008; active means hit-call score of the fitted dose curve at least 0.9, where 1 is the maximum)
Method in brief: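 Transactivation by exogenous PXR–GAL4 fusion measured as reporter transcript induction after 24 h compound treatment of transfected human HepG2 cells. Read-out via RT-PCR and capillary electrophoresis of labelled fragments, fitted upward relative to DMSO.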

[20] = biological target: human Retinoic Acid Receptor gamma (RARg), RARG (gene 5916) (UniProt P13631); experiment: ATG_RARg_TRANS: Attagene TRANS-FACTORIAL HepG2 Assay for human Retinoic Acid Receptor gamma (RARg) (AID 2283009; active means hit-call score of the fitted dose curve at least 0.9, where 1 is the maximum)
Method in brief: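 Gain-of-signal relative to DMSO is reported from fluorescent capillary electrophoresis of RT-PCR reporter products. These came from HepG2 cells expressing transfected RARg-GAL4 chimeras with UAS reporters, harvested 24 h after dosing.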

Measured: AC50

Chain of Cellular tumor antigen p53 (Homo sapiens) (P04637 whole entry, looked up): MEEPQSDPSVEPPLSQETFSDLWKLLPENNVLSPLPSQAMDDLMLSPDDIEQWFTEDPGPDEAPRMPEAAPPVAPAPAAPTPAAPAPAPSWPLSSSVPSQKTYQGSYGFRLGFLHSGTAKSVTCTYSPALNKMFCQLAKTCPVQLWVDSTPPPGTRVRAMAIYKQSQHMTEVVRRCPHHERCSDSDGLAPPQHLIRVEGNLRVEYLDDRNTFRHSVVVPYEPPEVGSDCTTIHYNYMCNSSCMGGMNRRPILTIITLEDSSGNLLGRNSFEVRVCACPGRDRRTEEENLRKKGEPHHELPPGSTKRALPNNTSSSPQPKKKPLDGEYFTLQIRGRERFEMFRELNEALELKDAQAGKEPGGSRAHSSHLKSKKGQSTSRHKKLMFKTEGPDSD
Chain of Myc proto-oncogene protein (Homo sapiens) (P01106 whole entry, looked up): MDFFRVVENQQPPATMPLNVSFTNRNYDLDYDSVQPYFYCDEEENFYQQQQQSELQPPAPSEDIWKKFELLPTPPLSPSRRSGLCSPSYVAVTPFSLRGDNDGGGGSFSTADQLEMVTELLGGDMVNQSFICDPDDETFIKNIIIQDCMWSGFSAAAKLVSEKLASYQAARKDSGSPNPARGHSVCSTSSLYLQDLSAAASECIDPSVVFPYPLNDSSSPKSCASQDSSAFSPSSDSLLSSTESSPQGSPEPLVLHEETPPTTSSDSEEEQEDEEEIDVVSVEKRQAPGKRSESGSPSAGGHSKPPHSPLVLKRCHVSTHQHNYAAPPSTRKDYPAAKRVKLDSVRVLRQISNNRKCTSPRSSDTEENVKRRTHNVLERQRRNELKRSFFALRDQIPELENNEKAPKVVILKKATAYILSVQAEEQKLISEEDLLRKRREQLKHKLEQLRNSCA
Chain of Retinoic acid receptor alpha (Homo sapiens) (P10276 whole entry, looked up, the tested form may be a part): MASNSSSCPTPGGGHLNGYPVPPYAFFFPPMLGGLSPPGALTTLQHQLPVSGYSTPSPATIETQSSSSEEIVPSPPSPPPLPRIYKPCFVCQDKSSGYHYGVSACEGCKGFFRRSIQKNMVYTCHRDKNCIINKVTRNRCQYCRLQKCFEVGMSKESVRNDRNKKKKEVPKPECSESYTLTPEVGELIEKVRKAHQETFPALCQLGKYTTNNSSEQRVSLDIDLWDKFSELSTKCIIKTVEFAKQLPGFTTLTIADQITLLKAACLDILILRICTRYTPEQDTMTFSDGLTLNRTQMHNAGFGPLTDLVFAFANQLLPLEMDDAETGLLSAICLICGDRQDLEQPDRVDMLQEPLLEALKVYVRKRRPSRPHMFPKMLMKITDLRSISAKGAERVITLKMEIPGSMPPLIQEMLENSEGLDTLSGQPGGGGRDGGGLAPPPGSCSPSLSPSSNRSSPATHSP
Chain of Nuclear respiratory factor 1 (Homo sapiens) (Q16656 whole entry, looked up): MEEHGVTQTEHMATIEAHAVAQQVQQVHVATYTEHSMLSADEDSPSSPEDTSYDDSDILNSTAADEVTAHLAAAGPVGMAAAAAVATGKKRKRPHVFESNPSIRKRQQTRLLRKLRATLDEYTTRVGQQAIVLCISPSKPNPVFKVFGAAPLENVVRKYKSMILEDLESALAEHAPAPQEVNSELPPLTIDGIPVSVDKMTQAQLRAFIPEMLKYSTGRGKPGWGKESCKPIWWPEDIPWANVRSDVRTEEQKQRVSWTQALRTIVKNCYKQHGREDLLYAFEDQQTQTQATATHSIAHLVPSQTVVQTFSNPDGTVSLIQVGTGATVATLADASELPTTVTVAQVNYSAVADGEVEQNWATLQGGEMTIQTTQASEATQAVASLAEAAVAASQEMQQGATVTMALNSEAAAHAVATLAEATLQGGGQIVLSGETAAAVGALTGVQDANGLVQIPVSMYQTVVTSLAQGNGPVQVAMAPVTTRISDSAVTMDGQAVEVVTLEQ
Chain of human Peroxisome Proliferator-activated Receptor alpha (PPARa), PPARA (gene 5465) (Q07869 whole entry, looked up, the tested form may be a part): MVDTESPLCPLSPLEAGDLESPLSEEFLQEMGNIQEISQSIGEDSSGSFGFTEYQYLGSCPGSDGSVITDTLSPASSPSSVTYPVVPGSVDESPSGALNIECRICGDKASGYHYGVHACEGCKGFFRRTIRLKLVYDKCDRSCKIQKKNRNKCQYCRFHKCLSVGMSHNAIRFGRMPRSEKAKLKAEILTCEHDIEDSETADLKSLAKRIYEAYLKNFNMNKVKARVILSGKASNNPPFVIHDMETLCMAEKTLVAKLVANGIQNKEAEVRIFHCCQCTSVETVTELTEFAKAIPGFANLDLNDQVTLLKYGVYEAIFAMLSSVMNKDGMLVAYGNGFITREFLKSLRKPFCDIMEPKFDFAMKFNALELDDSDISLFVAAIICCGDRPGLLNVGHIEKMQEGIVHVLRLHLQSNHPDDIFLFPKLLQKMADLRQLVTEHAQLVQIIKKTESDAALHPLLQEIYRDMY
Chain of human Peroxisome Proliferator-activated Receptor delta (PPARd), PPARD (gene 5467) (Q03181 whole entry, looked up): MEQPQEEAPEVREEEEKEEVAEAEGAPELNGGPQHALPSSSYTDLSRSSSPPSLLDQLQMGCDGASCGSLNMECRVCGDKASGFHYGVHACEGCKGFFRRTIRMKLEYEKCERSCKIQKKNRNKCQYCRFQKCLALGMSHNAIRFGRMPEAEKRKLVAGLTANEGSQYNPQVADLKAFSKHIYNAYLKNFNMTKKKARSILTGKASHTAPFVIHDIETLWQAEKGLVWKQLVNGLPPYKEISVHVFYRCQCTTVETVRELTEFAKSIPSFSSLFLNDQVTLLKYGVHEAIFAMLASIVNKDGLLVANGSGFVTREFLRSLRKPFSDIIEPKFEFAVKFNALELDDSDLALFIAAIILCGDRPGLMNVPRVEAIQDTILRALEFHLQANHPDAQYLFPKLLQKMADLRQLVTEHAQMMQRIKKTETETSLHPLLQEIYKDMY
Chain of Peroxisome proliferator-activated receptor gamma (Homo sapiens) (P37231 whole entry, looked up): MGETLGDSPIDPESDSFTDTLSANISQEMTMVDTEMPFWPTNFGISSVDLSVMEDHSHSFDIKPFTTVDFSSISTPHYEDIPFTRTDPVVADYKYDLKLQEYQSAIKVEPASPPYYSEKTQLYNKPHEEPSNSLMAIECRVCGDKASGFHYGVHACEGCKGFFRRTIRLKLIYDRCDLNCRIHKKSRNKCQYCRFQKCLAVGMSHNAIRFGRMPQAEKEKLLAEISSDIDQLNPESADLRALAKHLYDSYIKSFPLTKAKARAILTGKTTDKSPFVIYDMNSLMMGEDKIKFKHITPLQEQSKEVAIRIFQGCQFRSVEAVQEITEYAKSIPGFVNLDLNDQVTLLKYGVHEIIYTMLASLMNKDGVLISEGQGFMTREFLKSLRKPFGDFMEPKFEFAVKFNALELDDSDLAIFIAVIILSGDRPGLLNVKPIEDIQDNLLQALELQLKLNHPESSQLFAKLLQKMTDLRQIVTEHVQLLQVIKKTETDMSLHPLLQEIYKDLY
Chain of human Retinoic Acid Receptor gamma (RARg), RARG (gene 5916) (P13631 whole entry, looked up, the tested form may be a part): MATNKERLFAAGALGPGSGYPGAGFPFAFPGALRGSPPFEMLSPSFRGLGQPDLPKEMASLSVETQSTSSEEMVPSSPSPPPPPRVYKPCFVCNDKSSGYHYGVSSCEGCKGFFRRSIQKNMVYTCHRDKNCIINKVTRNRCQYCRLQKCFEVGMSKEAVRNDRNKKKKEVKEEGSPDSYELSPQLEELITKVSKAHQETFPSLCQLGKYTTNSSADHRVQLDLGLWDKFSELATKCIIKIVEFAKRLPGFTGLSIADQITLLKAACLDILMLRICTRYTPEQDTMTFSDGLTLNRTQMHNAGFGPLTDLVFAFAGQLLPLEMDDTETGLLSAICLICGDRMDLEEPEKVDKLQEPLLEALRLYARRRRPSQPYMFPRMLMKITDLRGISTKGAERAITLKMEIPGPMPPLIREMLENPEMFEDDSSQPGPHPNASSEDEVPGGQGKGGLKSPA
Chain of human Retinoic Acid Receptor beta (RARb), RARB (gene 5915) (P10826 whole entry, looked up, the tested form may be a part): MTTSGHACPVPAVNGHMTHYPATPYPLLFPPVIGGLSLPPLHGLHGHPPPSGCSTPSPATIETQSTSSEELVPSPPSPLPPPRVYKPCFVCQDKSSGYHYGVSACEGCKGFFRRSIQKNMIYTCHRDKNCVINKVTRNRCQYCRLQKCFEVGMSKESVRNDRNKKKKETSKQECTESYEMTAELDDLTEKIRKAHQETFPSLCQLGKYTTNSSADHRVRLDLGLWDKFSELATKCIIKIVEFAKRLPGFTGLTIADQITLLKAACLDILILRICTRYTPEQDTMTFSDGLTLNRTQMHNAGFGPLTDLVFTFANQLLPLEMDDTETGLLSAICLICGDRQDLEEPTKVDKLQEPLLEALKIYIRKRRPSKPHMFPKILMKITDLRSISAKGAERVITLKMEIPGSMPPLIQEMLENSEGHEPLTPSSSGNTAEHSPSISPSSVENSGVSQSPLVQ
Chain of Nuclear receptor subfamily 1 group I member 2 (Homo sapiens) (O75469 whole entry, looked up, the tested form may be a part): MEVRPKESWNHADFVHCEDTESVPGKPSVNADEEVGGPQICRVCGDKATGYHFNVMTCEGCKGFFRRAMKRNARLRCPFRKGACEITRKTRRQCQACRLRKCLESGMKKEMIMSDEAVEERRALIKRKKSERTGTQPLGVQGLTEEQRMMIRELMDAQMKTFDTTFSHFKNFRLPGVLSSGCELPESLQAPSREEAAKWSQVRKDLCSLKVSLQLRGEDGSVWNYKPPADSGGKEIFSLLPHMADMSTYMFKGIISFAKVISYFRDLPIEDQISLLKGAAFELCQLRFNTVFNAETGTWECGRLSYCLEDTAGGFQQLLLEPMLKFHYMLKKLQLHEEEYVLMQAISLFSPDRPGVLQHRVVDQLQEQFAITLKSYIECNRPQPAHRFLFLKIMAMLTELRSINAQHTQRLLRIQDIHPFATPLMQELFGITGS

O=C1C=CC(=O)N1c1ccccc1
active: [5] 53.8 µM
not listed: [13] | [14] | [15] | [16] | [17] | [18] | [19] | [20]
inactive: all other assays above

Cc1cc(O)c(C(C)(C)C)cc1C(C)(C)C
active: [5] 11.1 µM | [13] 3.4 µM | [14] 3.82 µM | [15] 4.42 µM | [16] 4.12 µM | [17] 8.46 µM | [18] 2.36 µM | [19] 3.47 µM
not listed: [8]
inactive: all other assays above

CC1=CCC(=O)O1
not listed: [13] | [14] | [15] | [16] | [17] | [18] | [19] | [20]
inactive: all other assays above

CC1=CC2C3C=CC(C3)C2C1C (stereo not drawn)
active: [2] 100 µM | [5] 50.6 µM | [7] 80.4 µM | [19] 0.387 µM
not listed: [8] | [10] | [11] | [20]
inactive: all other assays above

COC(F)(C(F)F)C(F)(F)F (stereo not drawn)
not listed: [8] | [10] | [20]
inactive: all other assays above

O=C=Nc1cccc2c(N=C=O)cccc12
active: [19] 0.628 µM
not listed: [8] | [11] | [20]
inactive: all other assays above

O=C=NCc1cccc(CN=C=O)c1
not listed: [8] | [10] | [11] | [12] | [20]
inactive: all other assays above

OCC(O)CC(F)(F)C(F)(F)C(F)(F)C(F)(F)F (stereo not drawn)
not listed: [9] | [10] | [11] | [20]
inactive: all other assays above

FC(F)(F)C(F)(F)C(F)(F)C(F)(F)C(F)(F)C(F)(F)CC[Si](Cl)(Cl)Cl
not listed: [9] | [11]
inactive: all other assays above

CCN(CC)c1ccc(C=O)cc1
active: [19] 27.7 µM
not listed: [8] | [10] | [11] | [20]
inactive: all other assays above

Nc1cc([N+](=O)[O-])cc(Cl)c1O
not listed: [9] | [10] | [11] | [12] | [20]
inactive: all other assays above

CCCCCCCCCCCCCCCCC
inactive: [1] | [2] | [3] | [4] | [5] | [6] | [7] | [8] | [9]

CCN(CC)c1ccc2c(c1)Oc1cc(N(CC)CC)ccc1C21OC(=O)c2ccccc21
active: [5] 34.8 µM | [13] 2.97 µM | [14] 11.2 µM | [18] 5.03 µM | [12] 17.6 µM | [19] 0.348 µM
not listed: [8] | [10] | [11] | [20]
inactive: all other assays above

CC(C)C(=O)OCc1ccccc1
inactive: [1] | [2] | [3] | [4] | [5] | [6] | [7] | [8]

C=CC(=O)OCC(F)(F)C(F)(F)C(F)(F)COC(=O)C=C
active: [4] 15.9 µM | [5] 12.7 µM | [6] 10.9 µM | [7] 78.8 µM | [13] 23.3 µM and 14.6 µM | [14] 30 µM and 48.5 µM | [15] 15.6 µM and 20.5 µM | [16] 9.89 µM and 8.33 µM | [17] 46.5 µM | [18] 8.32 µM and 9.46 µM | [12] 2.69 µM
inactive: [1] | [2] | [3] | [8] | [19] | [20]
